Laboratory results: PubChem BioAssay (NCI)
About 79,000 compounds went through this panel and 15% of them were active in at least one assay; those are over-represented in the sample as a whole. The source made the active and inactive calls. Rule as the data show it: active = growth inhibition above about 70%; inactive = the rest.

Experiment: NCI Yeast Anticancer Drug Screen. Data for the rad52 strain (AID 147);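 also: 0% = growth of vehicle-treated control cultures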
Details: S. cerevisiae rad52 mutant growth inhibition, stronger effect = higher value
Procedure: Growth inhibition of yeast strains with defined genetic alterations is measured as a screen for potential anti-cancer activity. Selected strains with alterations in DNA damage repair or cell cycle control were exposed to compounds and growth inhibition was measured relative to vehicle treated controls. The strain used in this assay is rad52

Measured: growth inhibition

COC(=O)/C=C(/CC(=O)OC)C(=O)OC
inactive: at 1.2 µM 0% | at 3.7 µM -1% | at 11.0 µM -1% | at 33.0 µM -1% | at 100.0 µM -2%

Clc1ccc(NCNC2Nc3ccccc3N2)cc1Cl
inactive: at 1.2 µM -1% | at 3.7 µM -1% | at 11.0 µM 18%
active: at 33.0 µM 97% | at 100.0 µM 98%

Cc1cc(N(CCOS(C)(=O)=O)CCOS(C)(=O)=O)ccc1C=Nc1ccc(-c2nc(Cc3ccccc3)sc2C)cc1
inactive: at 1.2 µM 9% | at 3.7 µM 52%
active: at 11.0 µM 84% | at 33.0 µM 92% | at 100.0 µM 96%

O=C1c2ccccc2C(=O)c2cc(CCl)ccc21
inactive: at 1.2 µM 4% | at 3.7 µM 12% | at 11.0 µM 17% | at 33.0 µM 21% | at 100.0 µM 20%

Cc1ccc(N=Nc2ccc(O)c(=O)cc2)cc1
inactive: at 1.2 µM -11% | at 3.7 µM 1% | at 11.0 µM 54%
active: at 33.0 µM 89% | at 100.0 µM 93%

Cc1c2ccnc(C(=O)NCCN(C)C)c2cc2c3cc(O)ccc3n(C)c12
inactive: at 1.2 µM 2% | at 3.7 µM 23% | at 11.0 µM 69%
active: at 33.0 µM 88% | at 100.0 µM 92%

CCn1c(O)c(C=Nc2ccccc2)s/c1=N/Nc1nc(-c2ccccc2)cs1
inactive: at 1.2 µM 12% | at 3.7 µM 5% | at 11.0 µM 10% | at 33.0 µM 4% | at 100.0 µM 20%

O=C(O)CCCC1CCCc2c1ccc1ccccc21 (stereo not given)
active: at 33.0 µM 74% | at 100.0 µM 99%
inactive: at 1.2 µM -2% | at 3.7 µM 1% | at 11.0 µM 11%
